# Screening data as filed in PubChem BioAssay.
# CYP2C9 inhib: human CYP2C9 inhibition; P11712; CYP2C9 Supersomes, luciferin-H conversion, luminescence; inhibition, % at 5 µM; actives 20% (n = 96,000); AID 777;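 active = blocking of liver enzyme CYP2C9 beyond about 50% at 5 µM, limit read from the data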
# PostGolgi yeast: growth inhibition of a yeast mutant, post-Golgi transport screen | post-Golgi transport phenotypic cell assay | inhibition, % at 10 µM | actives 0.9% (n = 98,000);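 note: yeast cells grown in 1536-well plates; yeast grown about 18 h at 30C before absorbance read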
# CYP2C19 act: activators of human cytochrome P450 2C19 | AID 1025 | activation factor at 5 µM | 96,000 tested, under 10 active | recombinant CYP2C19, luciferin-H EGE luminescence; hits give high values; 0 = fully inhibited enzyme, 1 = untreated enzyme | P33261;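 active = activation factor of at least 2 at 5 µM in the primary screen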;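 note: 0 = wells with 2.5 mM tranylcypromine and 1 = vehicle-only wells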
# Target sequence (P33261 whole entry, looked up): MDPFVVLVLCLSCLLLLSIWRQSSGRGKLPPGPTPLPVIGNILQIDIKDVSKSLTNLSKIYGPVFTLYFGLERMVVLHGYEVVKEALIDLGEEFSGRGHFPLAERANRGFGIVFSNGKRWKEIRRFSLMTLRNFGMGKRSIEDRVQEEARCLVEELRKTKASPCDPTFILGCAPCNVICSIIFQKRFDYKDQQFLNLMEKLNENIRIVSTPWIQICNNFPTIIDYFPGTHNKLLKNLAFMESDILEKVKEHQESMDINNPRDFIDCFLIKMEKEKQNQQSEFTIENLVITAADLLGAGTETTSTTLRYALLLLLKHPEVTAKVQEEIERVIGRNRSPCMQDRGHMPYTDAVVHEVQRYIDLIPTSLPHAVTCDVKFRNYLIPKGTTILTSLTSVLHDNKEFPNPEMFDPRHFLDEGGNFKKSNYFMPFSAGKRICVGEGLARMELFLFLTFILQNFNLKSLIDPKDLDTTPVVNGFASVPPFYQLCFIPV
# CYP2C19 inh: blocks human cytochrome P450 2C19; actives 21% (n = 96,000); CYP2C19 Supersomes, luciferin-H EGE luminescence, 30 min; inhibition, % at 5 µM; AID 778; P33261;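 active = CYP2C19 inhibition above a set limit at 5 µM in the primary screen, cut at about 50% in these data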;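 note: plate controls were negative control wells for no effect and 2.5 mM tranylcypromine positive control for full effect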
# CYP2C9 act: CYP2C9 (human) activation; activation factor at 5 µM; recombinant CYP2C9, luciferin-H conversion, luminescence; hits give high values; factor 1 = untreated enzyme, 0 = blocked; actives 1.4% (n = 96,000);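 active = activation factor of 2 or more for CYP2C9 at a 5 µM dose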;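 note: 0 = sulfaphenazole-blocked wells and 1 = vehicle-only wells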
# PostGolgi ctrl: growth of the yeast control strain, post-Golgi counter-screen; actives 5% (n = 98,000); AID 738; inhibition, % at 10 µM; efflux-deficient yeast background strain, growth absorbance A615, 16 h
# * marks the source's active call; other numbers are inactive results; x = no result given. Most compounds without a hit are left out; they make up all but 32% or so of the library. Cut-off read from the data, not from the text of the source, unless noted: active = inhibition above about 30%; inactive = the rest.
SMILES,CYP2C9 inhib,PostGolgi yeast,CYP2C19 act,CYP2C19 inh,CYP2C9 act,PostGolgi ctrl
CCOc1ccc(-n2c(C)nc3cc(C(=O)NCCCN4CCOCC4)ccc32)cc1,13,0,0.7,35,0.9,19
CC(=O)N1CCCc2cc(S(=O)(=O)NCCC3=CCCCC3)ccc21,11,-4,0.5,53*,0.9,23
Cc1cccc(-n2c(N)c(C(=O)NCCN3CCOCC3)c3nc4ccccc4nc32)c1,-1,30*,1,2,1,-2
Cc1nc2ccccc2c(=O)n1NC(=O)c1ccc(F)cc1Cl,81*,6,1,-3,0.2,26
O=C(O)CCCn1c(=O)[nH]c2ccccc2c1=O,6,1,1.1,-6,0.9,-1
CCOC(=O)c1c(C)oc(NC(=O)COc2ccc(Cl)cc2C)c1C#N,56*,-4,0.9,13,0.4,-3
CSc1ccc(N2C(=O)NC3(CCCCC3)C2=O)cc1,-8,18,0.3,70*,1.1,23
CN(c1ccccc1C(=O)Nc1cccc(Cl)c1Cl)S(C)(=O)=O,28,-2,0.4,65*,0.7,10
CCN(CC)C(=O)Cn1cnc([N+](=O)[O-])n1,-8,-7,1,-5,1.1,6
COCCn1c(C)cc(C(=O)CSc2ccc3ccccc3n2)c1C,-63,0,0.3,68*,1.6,31*
COC(=O)c1ccc(CSc2nnc(Nc3ccc(C)cc3)s2)o1,26,-7,0.8,24,0.7,5
O=S(=O)(NCc1ccccc1Br)c1cccs1,-24,13,0.6,38,1.2,8
CC(C)NC(=O)C(C)n1cccc1C(=O)c1ccccc1 (stereo not given),55*,0,0.8,18,0.5,4
CCNC(=S)NNC(=O)c1cc(-c2cc(C)ccc2C)nc2ccccc12,66*,-2,0.7,26,0.3,2
CC(C)(C)NC(=O)c1ccc(COCC(F)(F)F)o1,-20,-23,1,-4,1.2,7
CN1c2ccccc2C(C)(C)C12C=Nc1c(ccc3ccccc13)O2 (stereo not given),33,14,0.9,7,0.7,-1
CCOc1ccc(Cl)cc1S(=O)(=O)N1CCN(c2ccc(C)c(C)c2)CC1,60*,-10,0,100*,0.4,13
Cc1cc(C(=O)CN2C(=O)NC3(CCCc4ccccc43)C2=O)c(C)n1Cc1cccs1 (stereo not given),44,0,1,1,0.6,11
CS(=O)(=O)N(Cc1ccccc1)c1ccccc1C(=O)O,-12,-3,1.2,-18,1.1,5
Cc1nc(N2CCN(Cc3ccccc3)CC2)nc2c1C(=O)CCC2,33,0,0.5,55*,0.7,14
CCOc1ccc(NS(=O)(=O)c2ccc3[nH]c(=O)oc3c2)cc1,87*,2,0.1,88*,0.1,11
Cc1cc(NC(=O)CSc2cn(CCNC(=O)c3ccc(F)cc3)c3ccccc23)no1,75*,0,0.4,64*,0.3,4
COc1ccc(C2N=C(Nc3ccc(C)cc3)Nc3nc(C)cc(=O)n32)cc1 (stereo not given),10,-4,0.9,6,0.9,15
CCOC(=O)C1=C(C)N(C)C(=O)NC1c1cc2c(cc1Br)OCO2 (stereo not given),38,0,0.4,62*,0.6,9
CCn1c(SCC(=O)Nc2ccc(C(C)=O)cc2)nc2ccccc21,-15,-5,1.1,-8,1.1,-3
CC(=O)C(=[N+]=[N-])C(=O)NCc1ccccc1,-5,2,0.8,23,1.1,-1
CCc1c(C)nc(SC)n(CC#N)c1=O,-21,-3,1.1,-14,1.2,27
COc1ccc(NC(=O)C2CCCN2S(=O)(=O)c2cccc3cccnc23)c(OC)c1 (stereo not given),92*,97*,0.7,31,0.1,95*
